# Source: PubChem BioAssay (The Scripps Research Institute Molecular Screening Center)
# Rows were chosen to be rich in hits. Some 3.5% of all compounds tested hit in one or more screens of this group.
# TEAD-YAP block: TEAD-YAP interaction inhibition, primary screen, TEAD-YAP interaction inhibitor project, luminescence, HEK-TIYL cells; TEAD-Gal4/YAP UAS-luciferase luminescence; 640,000 compounds, 1.4% hits; inhibition, % at 9.12 µM; AID 1259422, 2018; in the data active = inhibition above about 32%;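 note: 0% = median of test compound wells and 100% = reference inhibitor wells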
# GPR151 activ: activators of human GPR151, primary screen, cell-based, PathHunter beta-arrestin, luminescence | PathHunter beta-arrestin GPR151 cells | AID 1508602, 2020 | G-protein coupled receptor 151 (Homo sapiens), Q8TDV0 | 650,000 compounds, 1% hits | activation, % at 11.2 µM; in the data active = activation above about 4.9%;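 note: 0% = median of compound wells and 100% = cells with positive control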
# Target sequence (Q8TDV0 whole entry, looked up): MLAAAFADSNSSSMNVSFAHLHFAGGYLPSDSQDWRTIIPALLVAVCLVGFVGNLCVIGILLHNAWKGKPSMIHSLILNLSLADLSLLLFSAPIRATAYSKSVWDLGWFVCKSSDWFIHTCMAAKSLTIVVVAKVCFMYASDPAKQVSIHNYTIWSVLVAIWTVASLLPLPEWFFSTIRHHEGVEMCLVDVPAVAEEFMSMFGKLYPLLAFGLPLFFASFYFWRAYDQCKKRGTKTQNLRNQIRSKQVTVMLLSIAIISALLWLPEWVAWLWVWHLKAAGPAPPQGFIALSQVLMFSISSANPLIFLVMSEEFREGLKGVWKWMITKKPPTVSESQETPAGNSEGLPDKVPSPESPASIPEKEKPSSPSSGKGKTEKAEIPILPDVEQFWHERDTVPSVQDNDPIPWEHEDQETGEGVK
# FBW7 act: FBW7 E3 ligase activators, primary screen, biochemical, AlphaScreen, human. normalized activity (activation), % at 26.1 µM. 650,000 compounds, 0.13% hits. AlphaScreen FBW7–phospho-cyclin E peptide binding, activator screen. F-box/WD repeat-containing protein 7 (Homo sapiens), Q969H0; in the data active = normalized activity above about 1.9%;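 note: purified mutant Fbw7 with reduced substrate affinity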
# MITF primary: MITF inhibitors, primary screen, biochemical, AlphaScreen, human. AlphaScreen MITF homodimerization, bead proximity signal. 650,000 compounds, 0.91% hits. inhibition, % at 2.6 µM; in the data active = inhibition above about 50%;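 note: 0% = vehicle wells with protein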
# GPR151 confirm: GPR151 activators, triplicate retest, confirmation, cell-based, PathHunter beta-arrestin, luminescence | shares compounds with GPR151 activ | AID 1508609, 2020 | 6,700 tested, under 10 active | activation, % at 11.2 µM | GPR151 PathHunter beta-arrestin cells, 90 min; % of EA-reagent control over plate median;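 active = mean percent activation across replicates above the confirmation screen cutoff of 4.91%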
# GPR119 ag: GPR119 activators in beta-arrestin cells, counter-screen for GPR151 activator project, cell-based, PathHunter beta-arrestin, luminescence, triplicate. shares compounds with GPR151 activ. 90 min; 0 = compound-well median, 100 = enzyme-acceptor control. activation, % at 11.2 µM. 6,700 compounds, 0.3% hits. AID 1508611, 2020;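 active = mean percent activation in the counterscreen above 29.09%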;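 note: counterscreen on off-target GPR119 to flag nonselective hits from the GPR151 activator screen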
# The depositor's hits bear a star; . = no result shown.
SMILES,TEAD-YAP block,GPR151 activ,FBW7 act,MITF primary,GPR151 confirm,GPR119 ag
CCC(CO)Nc1ccc2ncc(-c3cccc(N(C)C)c3)n2n1 (configuration not stated),5,6.4*,0,-18,0,-4
Cc1ccc(-c2ncn(-c3ccc(Nc4nccc(-c5cccc(-n6cncn6)c5)n4)cc3)n2)cn1,1,3,0,14,.,.
COc1ccccc1CN1CCNC(=O)C1CC(=O)NCc1csc(C)n1 (configuration not stated),-24,5.8*,0,-3,0,-2
CC(=O)N1CCC2(CC1)CC(=O)c1ccccc1O2,0,0,0,2,.,.
CC(C)(C)n1nc2c(c1NC(=O)c1ccc([N+](=O)[O-])cc1)CSC2,9,0,0,5,.,.
OC(c1cccnc1)c1ccc2c(c1)CN(Cc1cccc(Cl)c1)CCO2 (configuration not stated),-10,41*,0,1,1,-3
O=C(Nc1cccc(-c2ccc(F)cc2)c1)C1CCCN(C(=O)c2cscn2)C1 (configuration not stated),7,17*,0,9,0,-1
CSc1ncc(CN2CCN(CC(C)(C)C)C(CCO)C2)cn1 (configuration not stated),1,5.8*,0,-2,0,2
COc1cccc(C(c2sc3nc(C)nn3c2O)N2CCC(C(N)=O)CC2)c1 (configuration not stated),6,0,0,-1,.,.
O=C(CCN1CCOCC1)Nc1cc(C(=O)NCc2cccs2)ccc1N1CC2CC(C1)c1cccc(=O)n1C2 (configuration not stated),-19,1,0,-12,.,.
Cc1c(C(=O)N2CCCC2)sc2ncn(Cc3ccccc3F)c(=O)c12,7,5.3*,0,2,1,16
CC(=O)c1cccc(NC(=O)Cc2noc3ccccc23)c1,-19,-1,2,1,.,.
COC(=O)c1cc(NC(=O)c2ccc(N3CC4CC(C3)c3cccc(=O)n3C4)c(NC(=O)Nc3ccccc3)c2)cc(C(=O)OC)c1 (configuration not stated),-12,6.7*,0,-2,1,8
Cc1cccc(NC(=O)c2cc3ccccc3oc2=O)c1,-38,-2,0,14,.,.
NC(=O)Cn1cnc2scc(-c3cccc([N+](=O)[O-])c3)c2c1=O,-15,0,0,0,.,.
CCN(CC)S(=O)(=O)c1ccc2c(c1)c(=O)c(C(=O)N(C)CCC#N)cn2C,-18,6.1*,0,7,0,-3
O=C(Cn1ccc([N+](=O)[O-])n1)Nc1ccc2c(c1)OCO2,-19,3,0,-9,.,.
Cc1ccc(CC(=O)N(CCCn2ccnc2)c2nc3ccccc3s2)c(C)c1,6,6.9*,0,-3,-2,-14
O=C1NN(c2ccc(Cl)c(Cl)c2)C(=O)/C1=C/c1ccccc1O,-10,3,0,6,.,.
O=C(CSc1nc2ccccc2c2nc(CCc3c[nH]c4ccccc34)nn12)c1ccc(Br)cc1,-9,-1,0,12,.,.
CCCC1(C(=O)OCC)NC(c2ccc(F)cc2)C2C(=O)N(C)C(=O)C21 (configuration not stated),-12,1,1,9,.,.
COc1ccc(-c2cnc(NCCc3c[nH]c4ccccc34)nc2)cc1,-11,5.2*,0,0,0,-8
CCCN(CCC)C(=O)c1cc(-c2ccco2)[nH]n1,-1,5.2*,0,-1,0,-3
COc1ccccc1N1CCN(C2CCCN(Cc3ccc4nonc4c3)C2)CC1 (configuration not stated),14,8.0*,0,0,1,-4
CCOc1ccc(NC(=O)CN2N=NC3C(=O)N(c4ccc(Cl)cc4)C(=O)C32)cc1 (configuration not stated),8,5.7*,0,2,0,7
SMILES,TEAD-YAP block,GPR151 activ,FBW7 act,MITF primary,GPR151 confirm,GPR119 ag
CCOC(=O)C1=C(c2ccccc2)N=c2s/c(=C\c3ccco3)c(=O)n2C1c1cccs1 (configuration not stated),-1,0,1,27,.,.
COc1cccc(NC(=O)c2cc([N+](=O)[O-])ccc2Cl)c1,19,0,0,-23,.,.
CCOC(=O)CSc1ccc(C(=O)N(CC)CC)cc1[N+](=O)[O-],-1,6.8*,0,-5,0,-7
CN(C)S(=O)(=O)c1ccc(C(=O)OCc2nc3ccccc3s2)cc1,-5,6.9*,0,-2,0,9
Cc1cc(C)nc(/N=C(\N)Nc2ccc(Cl)c(Cl)c2)n1,-2,-1,0,9,.,.
Cc1nn(CCC#N)cc1/C=C(\C#N)c1nc2ccccc2s1,-16,2,0,6,.,.
O=C(COC(=O)C1CCN(S(=O)(=O)c2cccs2)CC1)c1c[nH]c2ccccc12,4,2,0,8,.,.
O=C(CCC1(Cc2ccc3c(c2)OCO3)CCC(=O)N1)NCc1cnn(-c2ccccc2)n1 (configuration not stated),10,7.1*,0,2,1,6
COc1ccc(-c2cncc(-c3cc(Nc4ncccn4)nc(C)n3)c2)cc1,-1,6.9*,0,3,-1,0
CC(C)Oc1ccc(C2CC(=O)NC3=C2C(=O)CCC3)cc1 (configuration not stated),8,1,0,7,.,.
CCOC(=O)C1=C(C)NC2=C(C(=O)C(C(=O)OCC)C(c3cccc(OC)c3)C2)C1c1cc(C)sc1C (configuration not stated),16,-1,0,-1,.,.
O=C(Nc1ccccc1F)N1CCN(c2nc(-c3ccc(F)cc3)cs2)CC1,-9,-1,0,2,.,.
Cc1cccc(CN2CCN(Cc3nc(-c4ccc(F)cc4)cs3)CC2CCO)n1 (configuration not stated),1,10*,0,-9,1,5
O=C(NCCCN1CCN(c2ccccc2F)CC1)c1ccc2c(=O)n(Cc3ccc(Cl)cc3)c(=S)[nH]c2c1,-3,0,1,0,.,.
COc1ccc2c(CNCc3ccc(F)cc3)c(C(=O)O)n(Cc3ccc(C)cc3)c2c1,6,7.8*,0,1,0,2
Cc1ccc2c(c1)c(-c1ccccc1)c(-c1ccccc1)n2CCC(=O)O,1,0,0,-5,.,.
O=c1c(=NNc2ccccc2)c(=O)c2ccccc12,-66,0,0,-10,.,.
O=C(O)CN1C(=O)c2cccc3c(Cl)cc(Cl)c1c23,0,6.1*,0,-1,0,2
CCOc1ccc(NC(=O)/C=C/c2ccc(Cl)c([N+](=O)[O-])c2)cc1,-10,1,0,1,.,.
O=C(Nc1ccc(Cl)c(C(F)(F)F)c1)c1ccc2c(=O)n(Cc3cccc(Br)c3)c(=S)[nH]c2c1,0,6.2*,0,19,-1,-3
